Bioassay records (PubChem BioAssay)
TbPYK inhibitor – qHTS of Trypanosoma Brucei Inhibitors | pyruvate kinase (Trypanosoma brucei), Q57TT1 | TbPYK enzyme, Kinase-Glo Plus ATP luminescence, 45 min | Potency, µM (top dose mostly 76.8 µM), for inactives: at the top dose activity, negative = inhibition, hits mostly inhibitors | 410,000 tested, 0.12% active; also: potency is read from the fitted curve at half-maximal effect; % is scaled to controls: 0 for no effect and ±100 for the full control effect; nearly all actives have a fitted effect of over 50% in size
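Readout: single end-point luminescence (Kinase-Glo Plus, 10 min). Reaction conditions were TbPYK/substrate plus 130 uM ADP, 45 min at RT, pH 7.2 TEA buffer. No-enzyme wells served as controls, and data were normalized before concentration-response fitting.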
Shiga toxin inh – A qHTS for Small Molecule Inhibitors of Shiga Toxin. Vero cells, Shiga toxin protein synthesis inhibition reporter. inhibition, % at 38.7 µM. 290,000 tested, 9.2% active; in the data active = inhibition mostly above about 28%, no sharp cut-off; inactive = mostly below about 43%; also: 0% is about no effect
RE007 growth inh – qHTS Assay for Inhibitors of the HIV-1 protein Vpr | S. pombe RE007 Vpr strain, BacTiter-Glo ATP luminescence, 24 h | AID 651644, 2012 | 360,000 tested, 0.21% active | Potency, µM (doses to about 92.2 µM), inactives show at the top dose activity change, negative = less growth, actives largely listed as inhibitors; active = well fitted falling curve with a large enough effect; inconclusive = small, poorly fitted or top-dose-only effect; inactive = no such curve, though single readings can be large or run the other way; also: potency is read from the fitted curve at half-maximal effect; % is scaled to controls: 0 for no effect and ±100 for the full control effect; nearly all actives have a fitted effect of over 50% in size
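Fission yeast strain RE007, carrying one chromosomally integrated HIV-1 vpr copy, was seeded at OD 0.01 in PMG+AL medium with 23 nL pinned compound. After 24 h at 30 °C and 99% humidity, viability was read by BacTiter-Glo luminescence.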
Cycloheximide cs – Cycloheximide Counterscreen for Small Molecule Inhibitors of Shiga Toxin; max response, %; 300,000 tested, 12% active; cell reporter, cycloheximide protein synthesis inhibition counterscreen; in the data active = max response mostly above about 13%, no sharp cut-off; inactive = mostly below about 14%; also: read at 38.3 µM for the half of the compounds with a filed dose; 0% is about no effect
LmPK inh – qHTS Assay for Inhibitors of Leishmania Mexicana Pyruvate Kinase (LmPK); Q27686; purified LmPK, Kinase-Glo ATP luminescence, 1 h; Potency, µM (titrated, usually from 57.5 µM), inactives show at the highest dose activity change, negative = inhibition, actives largely listed as inhibitors; 290,000 tested, 0.37% active; AID 1721, 2009; also: potency is read from the fitted curve at half-maximal effect; % is scaled to controls: 0 for no effect and ±100 for the full control effect
Target sequence (Q27686 whole entry, looked up): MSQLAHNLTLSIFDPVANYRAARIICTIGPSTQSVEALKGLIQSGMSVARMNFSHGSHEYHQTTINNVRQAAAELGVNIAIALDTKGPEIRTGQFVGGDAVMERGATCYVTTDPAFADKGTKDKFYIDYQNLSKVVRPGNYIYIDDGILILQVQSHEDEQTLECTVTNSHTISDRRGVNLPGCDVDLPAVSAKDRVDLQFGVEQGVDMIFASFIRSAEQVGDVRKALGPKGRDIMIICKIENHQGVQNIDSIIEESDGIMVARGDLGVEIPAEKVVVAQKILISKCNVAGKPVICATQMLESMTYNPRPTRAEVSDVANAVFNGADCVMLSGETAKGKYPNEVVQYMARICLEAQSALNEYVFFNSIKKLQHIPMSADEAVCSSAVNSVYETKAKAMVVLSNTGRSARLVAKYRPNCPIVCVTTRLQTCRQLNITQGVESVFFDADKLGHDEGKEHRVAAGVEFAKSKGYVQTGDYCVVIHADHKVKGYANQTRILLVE
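Kinase-Glo luminescence read after 1 h RT reaction of 0.1 nM LmPK with 0.5 mM PEP and 0.1 mM ADP. Activity scaled between uninhibited and enzyme-free controls.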
Giardia FBPA inh – qHTS Assay for Inhibitors of Fructose-1,6-bisphosphate Aldolase from Giardia Lamblia; purified Giardia FBPA; 290,000 tested, 0.71% active; Potency, µM (doses to about 59.6 µM), for the others: at the highest dose activity, negative = inhibition, hits mostly inhibitors; AID 2451, 2010; also: potency is read from the fitted curve at half-maximal effect; % is scaled to controls: 0 for no effect and ±100 for the full control effect; nearly all actives have a fitted effect of over 55% in size
Target sequence (A8B2U2 whole entry, looked up): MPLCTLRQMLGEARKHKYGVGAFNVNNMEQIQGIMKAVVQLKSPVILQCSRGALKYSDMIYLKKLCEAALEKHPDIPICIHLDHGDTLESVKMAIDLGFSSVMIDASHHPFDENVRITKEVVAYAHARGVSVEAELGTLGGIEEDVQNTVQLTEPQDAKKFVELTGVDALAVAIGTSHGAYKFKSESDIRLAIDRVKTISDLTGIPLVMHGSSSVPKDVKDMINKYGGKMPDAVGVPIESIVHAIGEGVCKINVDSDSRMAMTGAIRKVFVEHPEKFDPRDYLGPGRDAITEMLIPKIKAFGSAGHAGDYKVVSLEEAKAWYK
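40 nM FBPA preincubated 10 min at RT with compound (up to 57.5 uM final), then substrate plus GAPDH/TPI/NAD/arsenate coupling and diaphorase/resazurin added. Fluorescence read after 20 min at RT, 525/598 nm.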
An asterisk follows results filed as active; ? = inconclusive; · = not tested or not shown; [ ] = another dose, or the depositor's remark. Only a selection was taken, and hits are over-represented in it overall. Unless noted, calls follow the shape of the dose curve; as a rule, active = well fitted curve in the direction sought with a large enough effect; inconclusive = small, poorly fitted or top-dose-only effect, or another doubt; inactive = no such curve, though single readings can be large; an effect the other way counts as inactive or inconclusive.

SMILES | TbPYK inhibitor | Shiga toxin inh | RE007 growth inh | Cycloheximide cs | LmPK inh | Giardia FBPA inh
CSc1ccc(C(=O)/C=C/c2ccc(N)cc2)cc1 | -13.8% | 76.8* | -5.8% | 54.6* | ? | 4.0%
CCCOC(=O)CCn1c(=S)oc2ccccc21 | -0.9% | 76.4* | 6.9% | 38.7* | 1.9% | 2.1%
COc1ccc(C(=O)N/N=C(\C)Cn2nc([N+](=O)[O-])cc2C)cc1 | -1.9% | 58.4* | -6.6% | 15.7 | -8.5% | -2.3%
O=C(c1ccc(F)cc1)c1ccc(-c2ccc(F)cc2)nc1 | 5.7% | 48.3 | 13.9% | 14.3* | 2.6% | -1.2%
CCOC(=O)c1ccc(NC(=O)c2cc3ccccc3o2)cc1 | -5.0% | 41.2* | 7.4% | 32.4* | -8.1% | -3.7%
N/C(=N\OC(=O)c1cccc(Br)c1)c1ccncc1 | -4.0% | 83.4* | 3.4% | 34.9* | 1.8% | 1.5%
Cc1csc(NC(=O)CSc2nsc(SCC(=O)Nc3nc(C)cs3)c2C#N)n1 | 6.5% | 117.4* | 7.9% | 41.2* | 4.1% | 3.0%
COCCCNC(=O)c1ccc2c(c1)N=C(C)c1c(C)ccc(C)c1S2 | -3.2% | · | · | · | · | ·
COc1cc(NC(=O)c2nnn(CC(=O)Nc3cc(C)ccc3C)c2N)cc(OC)c1 | 0.3% | · | · | · | · | ·
Cc1ccc(CN2C(=O)CN(C3CCCCCC3)C(=O)C2c2ccc(F)cc2)cc1 (stereo unspecified) | 3.0% | · | · | · | · | ·
CCN(CC)CCOC(=O)c1ccc(NC(=O)c2cc3cc(OC)ccc3oc2=O)cc1 | -1.1% | · | · | · | · | ·
Cc1occc1-c1nnc(SCC(=O)c2c(N)n(C3CC3)c(=O)[nH]c2=O)n1C | 1.3% | · | -14.3% | · | · | ·
Clc1ccc(C2=NNC(=NCC3CCCO3)SC2)cc1 (stereo unspecified) | -22.9% | 160.0* | -26.0% | 60.5* | -7.2% | 6.4%
Cc1ccc(CNc2nc3ccccc3n2C)cc1 | -17.0% | 27.2 | -2.0% | 22.9* | -12.3% | -1.5%
COC(=O)C1(Cc2cc(-c3cccnc3)no2)CCN(C(=O)OC(C)(C)C)CC1 | -13.1% | 12.4 | 2.1% | 10.0* | 1.1% | 4.0%
COc1ccccc1N1CCN(/N=C/C(Cl)=C/c2ccccc2)CC1 | -0.1% | 81.2* | -14.3% | 33.0* | -14.4% | -1.5%
O=C(NN=Cc1ccc(OC(F)F)cc1)c1ccc(NS(=O)(=O)c2cccs2)cc1 | -6.6% | · | 0.8% | · | · | ·
O=C(CCCc1c[nH]c2ccccc12)N1CCCCCC1 | -0.1% | 38.2 | ? | 20.2* | 1.2% | -5.0%
CCC(=O)Nc1ccc(C(=O)NNC(=O)C(c2ccccc2)c2ccccc2)cc1 | -0.5% | -2.0 | 2.0% | -5.6 | 6.6% | -4.9%
COc1ccc(N=c2ssnc2Cl)cc1 | -17.6% | 36.9* | ? | 17.6* | -8.4% | ?
c1ccc(-c2cn3nc4c(nc3n2)CCCC4)cc1 | ? | 2.3 | ? | 34.2 | -0.2% | ?
O=C(Cc1ccccc1[N+](=O)[O-])N1CCN(c2ccc(F)cc2)CC1 | -2.5% | 12.0 | 12.9% | 8.1 | -0.1% | 2.0%
Cc1ccc(C(=O)Nc2ccccc2C(=O)NC(C(=O)O)C(C)C)cc1 (stereo unspecified) | -15.5% | 48.3* | 2.3% | 20.6 | -7.4% | ?
Cc1cc(Br)ccc1NC(=S)NCCc1ccccc1 | -3.7% | 6.3 | -3.1% | 10.1 | 0.2% | ·
O=C(/C=C\Nc1ccc(S(=O)(=O)Nc2ncccn2)cc1)c1cccc2ccccc12 | 5.2% | 27.5 | 43.8% | -1.7 | 8.4% | -0.1%
SMILES | TbPYK inhibitor | Shiga toxin inh | RE007 growth inh | Cycloheximide cs | LmPK inh | Giardia FBPA inh
C=CCn1c(C)cc(C2=NNC(=NCc3ccccc3)SC2)c1C | -22.6% | 110.9* | 1.4% | 62.1* | 6.9% | -8.9%
CCOc1ccc(OC(=O)c2cn(-c3ccc(C)cc3)c(=O)c3ccccc23)cc1 | -2.6% | · | · | · | · | ·
COc1ccc2c(c1)n([O-])c1c([n+]2=O)CCC1 | 5.5% | -2.5 | 5.3% | -1.8 | 0.2% | -25.5%
CCOc1ccc(NC(=O)c2cc3ccccc3cc2O)cc1 | 3.2% | 59.8* | · | 30.2* | 5.9% | -5.1%
O=C(Nc1cc(NC(=O)c2ccccc2Cl)ccc1Cl)c1ccccc1 | -0.7% | · | · | · | · | ·
CC(C)(C)CC(=O)Nc1ccc(Nc2ccccc2)cc1 | -5.4% | 46.6* | -7.3% | 23.1* | 5.8% | -1.3%
Nc1nc(N)c(S(=O)(=O)c2ccccc2)c(Nc2ccc(Br)cc2)n1 | -16.4% | · | · | · | · | ·
Cc1cc(C)c(C#N)c(SCc2cn3ccccc3n2)n1 | -0.7% | 33.3 | -7.1% | 15.0* | 1.0% | -22.7%
CCOc1ccc(CN2C(=O)c3ccccc3Sc3ccc(C(=O)OC)cc32)cc1 | -5.3% | · | · | · | · | ·
Cc1c(C)n(Cc2ccccc2)c2ccc(C(=O)N3CCN(c4ccccc4F)CC3)cc12 | 2.1%[15.4 µM] | · | · | · | · | ·
Cc1ccc(/C=N/N2CCN(Cc3ccc(Cl)cc3)CC2)o1 | -12.2% | 26.3 | -24.1% | 8.2 | -3.6% | 0.9%
Cc1ccc(CN2C(=O)CC(c3ccc(Cl)cc3)c3c(C)nn(-c4nc(C)cc(C)n4)c32)cc1 (stereo unspecified) | -8.6% | · | · | · | · | ·
CCOC(=O)C1CCN(C(=O)c2cc3c(=O)n4cccc(C)c4nc3s2)CC1 | 4.0% | -5.7 | -6.5% | -1.0 | 0.8% | -0.7%
COc1oc(=O)c2cc(N)ccc2c1Cl | · | 71.5* | · | 61.7* | · | -0.5%
CC(=O)c1ccc(Nc2c3ccccc3cc3occc23)cc1 | · | -6.3 | · | 8.6 | · | -1.3%
O=C(NCc1cccnc1)c1cn(-c2ccccc2)nc1-c1ccccc1 | 2.6% | 20.5 | 8.8% | 21.0* | 0.8% | 5.5%
C/C(=N\N1CCN(c2ccccc2)CC1)c1ccccc1O | 2.2% | 32.6 | -6.1% | 23.1* | -0.2% | 19.4%
O=C(N/N=C/c1cccs1)c1cncc(Br)c1 | -5.1% | 37.6 | -7.0% | 19.6 | -1.5% | 2.5%
O=C(N/N=C/c1ccc(OC(F)F)cc1)C1=COCCO1 | 2.5% | 77.9* | 3.2% | 50.7* | ? | -0.2%
O=C(CCNS(=O)(=O)c1cccc2nsnc12)Nc1ccc2c(c1)OCCO2 | -7.4% | 42.5 | -0.5% | 23.5* | 2.9% | -11.5%
COc1ccc(-c2cc(C(F)(F)F)n3nc(C(=O)NCC45CC6CC(CC(C6)C4)C5)cc3n2)cc1 | -1.9% | · | · | · | · | ·
CC(=O)NNC(=O)c1csc(-c2csc(C)n2)n1 | -0.1% | -12.6 | -8.7% | -2.9 | -7.0% | ?
